Here are results for 29 compounds from PubChem BioAssay (NCI).

Compounds without any hit were thinned out: in the full panel of roughly 83,000, 20% have a hit.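 The endpoint reported here, percent growth, reads 100 for growth as untreated, 0 for no net growth and -100 for all cells dead.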 A number with no mark means an inactive call. Active and inactive are the calls of the source. How the source made its calls: active means growth percent below 10; inactive means the rest.

Holding throughout (experiment): NCI-60 one-dose screen, 48 h (100 = growth as untreated, 0 = no growth, -100 = all killed)
What all share (settings): 10 µM unless noted

The test system of test [1] is NCI-H23 lung.
Test [2] relates to NCI-H226 lung.
Test [3] has as its system HOP-62 NSCLC.
The subject of test [4] is NCI-H460 lung.
For test [5], the system named is HOP-92 NSCLC.
In test [6] the test system is NCI-H522 lung.
The subject of test [7] is A549/ATCC NSCLC.
The test system of test [8] is 786-0 renal.
The subject of test [9] is COLO 205 colon.
The test system of test [10] is NCI-H322M lung.

As for `COC(C(=O)[C@@H](O)[C@@H](C)O)[C@@H]1Cc2cc3cc(O[C@H]4C[C@@H](O[C@H]5C[C@@H](O)[C@H](O)C(C)O5)[C@H](O)C(C)O4)cc(O)c3c(O)c2C(=O)[C@H]1O[C@H]1C[C@@H](O[C@H]2C[C@@H](O[C@H]3C[C@@H](OC)[C@H](O)C(C)O3)[C@@H](O)C(C)O2)[C@H](O)C(C)O1` (stereo partly specified), the growth was 47.4% in [1]; 38.8% in test [2]; 18.8% in test [3]; 18.7% in [4]; 64.2% in test [5]; 15.5% in [6]. Further, the values for the growth in test [7], in test [8] and in [9] were 19.2%, 50.7% and 31.2%, respectively.

Turning to `CS(=O)(=O)Nc1cc(-c2ccc3ncnc(Nc4ccc5c(cnn5Cc5ccccn5)c4)c3c2)cnc1Cl`, the growth was 76.7% in test [1]; 81.3% in [2]; 86.2% in test [10]; 68.8% in [3]; 2.29% (active) in [5]; 67.9% in test [6]. The growth in [7] was 89.2%; in test [8], 84.3%; in test [9], 93.1%.

Take `COc1cc(CNC(=O)/C=C/C=C/c2ccc3c(c2)OCO3)ccc1OCc1cn(-c2ccc(C)c(C)c2)nn1`: the growth in test [1] was 66.8%; in test [2], 47.8%; in [3], 92.5%; in test [4], 85%; in test [5], -4.29% (active); in [6], 59.5%. For the same compound, the growth is 80.4% in test [7], 106% in test [8] and 80.5% in [9].

Regarding `O=C1NCCC12CCN(c1c(Cl)cncc1-c1ccc(O)cc1)CC2`, the growth in [1] was 100%; in test [2], 83.9%; in [3], 112%; in test [4], 104%; in [5], 114%; in test [6] it was 78%. Also, the growth was 94.6% in test [7], 100% in test [8] and 105% in test [9].

With `CC(C)=CCC[C@](C)(O)[C@H]1CC[C@]2(C)[C@@H]1CC[C@@H]1[C@@]3(C)Cc4nccnc4C(C)(C)[C@@H]3CC[C@]12C`, the growth is 66.9% in test [1]; 74.6% in [2]; 94.6% in [3]; 93.2% in [5]; 62.8% in [6]; 46.3% in test [7]. Further, the growth in [8] is 78.6%; in test [9], 76.3%.

Take `O=C1/C(=C/c2cccs2)SC(=S)N1CCCN1CCOCC1`: the growth in test [1] was 96.7%; in test [2], 95.5%; in [3], 111%; in [4], 99%; in test [5], 23%; in test [6] it was 71.5%. Besides, the growth was 93.2% in test [7], 92.7% in test [8] and 111% in test [9].

Consider `O=C1CNC(c2ccccc2)C(c2ccccc2)N1` (stereo unspecified), for which the growth in test [1] was 85.2%; in test [2], 99.4%; in test [3], 121%; in [4], 103%; in test [5], 86.3%; in [6], 88.6%. For the same compound, the growth in test [7] was 93.5%; in [8], 92.4%; in [9], 115%.

Turning to `CN1C(=O)N(C)C2Nn3c(s/c(=C\c4ccc(C(F)(F)F)cc4)c3=O)=NC21` (stereo unspecified), the growth in test [1] was 99.4%; in test [2], 96.3%; in test [3], 115%; in test [4], 107%; in test [5] it was 110%; in test [6], 93.4%. Besides, the results for the growth in test [7], in test [8] and in test [9] were 104%, 105% and 118%, respectively.

Turning to `CCCCC(=O)c1ccco1`, the growth in [1] is 89.2%; in test [2], 95.1%; in test [3] it was 88.7%; in test [4] it was 106%; in test [5], 99.9%; in test [6], 92.2%. The growth in test [7] was 97.9%; in [8] it was 97.5%; in test [9], 104%.

Take `O=C(CI)NC1Oc2ccccc2-c2oc(=O)c(-c3ccccc3)cc21` (stereo unspecified): the growth in test [1] is -55.7% (active); in [2] it was -43.3% (active); in [3] it was -3.99% (active); in test [4], 0.996% (active); in [5], -72.4% (active); in [6] it was -75.6% (active). The growth is 94.7% in test [7], -79.3% (active) in test [8] and -53.5% (active) in test [9].

`Cc1c(-c2nc3ccc(F)cc3c(=O)[nH]2)c2ccccc2n1C`: the growth in [1] is 50.5%; in [2], 61.1%; in test [3], 38.4%; in [4], 16.2%; in test [5] it was 60.5%; in test [6], 42%. Further, the growth is 46.4% in test [7], 37.9% in test [8] and 30.9% in test [9].

On to `CC(=O)Cc1nsc(NC(=O)c2cc(-c3cc(Cl)cc(Cl)c3)oc2C)n1`, for which the growth is 101% in test [1]; 96.3% in [2]; 95.9% in test [3]; 105% in test [5]; 86.6% in [6]; 94.3% in [7]. The results for the growth in test [8] and in test [9] were 98% and 107%, respectively.

`CC(C)N1CN2C(=S)NC3C2N(C1)C(=S)N3C` (stereo unspecified): the growth in test [1] was 102%; in test [2] it was 100%; in [3] it was 103%; in test [4], 105%; in test [5] it was 101%; in [6] it was 90.2%. Also, the growth in test [7] was 90.8%; in test [8], 99.3%; in test [9] it was 120%.

For the compound `N#C/C(=C\c1ccc(-c2ccc(Cl)cc2)o1)C(=O)Nc1ncc(Cc2ccc(Cl)cc2)s1`, the growth was 31.8% in [1]; 65% in test [2]; -9.27% (active) in test [3]; -38.3% (active) in [4]; 94.6% in test [5]; 46.3% in test [6]. Further, the growth was -8.3% (active) in [7], 42% in test [8] and 57.2% in test [9].

`CC1=Nc2cnc(Nc3ccc(OCCN4CCCC4)cc3)nc2Nc2ccccc21`: the growth was 80.4% in test [1]; 77.8% in test [2]; 86.4% in test [3]; 64.2% in test [4]; 43.2% in test [5]; 73.9% in test [6]. Moreover, the results for the growth in test [7] and in test [8] were 86.5% and 54%, respectively.

Take `O=C(Nn1c2c(sc1=Nc1ccccc1)C(=O)c1ccccc1C2=O)c1cc2ccc1CCc1ccc(cc1)CC2`: the growth in test [1] was 30.6%; in test [2] it was 51.2%; in [3] it was 66.4%; in test [4] it was 71.9%; in test [5], 107%; in [6], 68%. The growth in test [7] is 64%; in test [8], 81%; in test [9], 102%.

In the case of `O=C1/C(=C/c2ccc(Cl)c(Cl)c2)CN(C(=O)C(Cl)Cl)C/C1=C\c1ccc(Cl)c(Cl)c1`, the growth in [1] is -66.3% (active); in [2], -31.2% (active); in test [3] it was -21.8% (active); in test [4], -55.8% (active); in test [5], -53% (active); in [6] it was -35.1% (active). In addition, the growth in [7] was 7.18% (active); in test [8], -90.7% (active); in test [9] it was -47.1% (active).

As to `OCc1cccc(-c2ccc3ncc(-c4nc(NC5CC5)ncc4F)n3c2)c1`, the growth in test [1] is -16.3% (active); in test [2], 2.19% (active); in [3] it was 2.21% (active); in test [4], -4.33% (active); in [5], -13.9% (active); in [6], -13.9% (active). Further, the growth in test [7] was -8.48% (active); in test [8], 6.46% (active); in test [9] it was -39.7% (active).

Regarding `Cc1ccc(S(=O)(=O)N2CCCC2CO)cc1` (stereo unspecified), the growth was 84.9% in test [1]; 99.9% in [2]; 188% in [3]; 99.9% in test [4]; 76.9% in test [5]; 90.7% in test [6]. Moreover, the growth is 103% in test [7], 100% in test [8] and 103% in test [9].

Take `COc1cccc([C@H]2c3[nH]c4ccccc4c3C[C@H]3C(=O)N(CCCCCCC(=O)NO)CC(=O)N23)c1`: the growth is 66.8% in test [1]; 88.7% in test [2]; 68.6% in test [3]; 72.9% in [4]; -1.94% (active) in test [5]; 25.6% in [6]. Further, the growth in test [7] is 94.9%; in test [8], 87.8%; in test [9], 60.2%.

`C#Cc1cccc(Nc2ncnc3ccc(-c4cncc(NS(C)(=O)=O)c4)cc23)c1`: the growth is 26.5% in [1]; 45% in [2]; 32% in [3]; 51.6% in [4]; -12.2% (active) in test [5]; 3.44% (active) in test [6]. The growth in test [7] is 48.8%; in [8] it was 40.6%; in test [9], 17.7%.

Regarding `CSc1nc2sc3c(c2c(=O)n1-c1ccc([N+](=O)[O-])cc1)CCCCC3`, the growth in test [1] is 90.8%; in test [2], 94%; in [3], 73.4%; in test [4] it was 74.7%; in test [5] it was 94.6%; in test [6], 81%. Moreover, the results for the growth in test [7], in test [8] and in [9] were 81.1%, 95.7% and 99%, respectively.

Take `CCOC(=O)CSc1ncnc2c1c(-c1ccccc1)c(-c1ccccc1)n2-c1ccc(C)cc1`: the growth in [1] was 75%; in [2] it was 77.8%; in [3], 64.8%; in test [4] it was 76.6%; in test [5], 49.4%; in test [6], 47.3%. For the same compound, the values for the growth in test [7], in [8] and in test [9] were 72.5%, 80.9% and 63.7%, respectively.

For the compound `Cc1ccc(-c2nc(/C=C3/C(=O)Nc4ccccc43)c3ccccn23)cc1`, the growth in test [1] is 72.6%; in [2], 88.7%; in [3], 91.8%; in test [4], 40.7%; in test [5], 105%; in [6], 57.7%. Further, the growth in [7] is 75.1%; in test [8] it was 104%; in test [9], 92.2%.

`COc1cc(CNS(=O)(=O)c2ccc(C)cc2)ccc1OCc1cn(-c2ccc(F)cc2)nn1`: the growth in test [1] is 79.6%; in [2], 71.4%; in [3], 102%; in test [5], 86.4%; in test [6] it was 75.8%; in test [7], 93.8%. The values for the growth in test [8] and in test [9] were 97.2% and 88%, respectively.

Consider `O=C(Nc1nc2ccc(F)cc2s1)c1cccnc1Nc1ccc(Cl)cc1`, for which the growth is 9.97% (active) in test [1]; 44.1% in test [2]; 75.6% in [3]; 9.26% (active) in [4]; 0.414% (active) in test [5]; 21.1% in [6]. Besides, the results for the growth in test [7] and in [8] were 31% and 56.2%, respectively.

For the compound `O=C(CCCCCCN1CC(=O)N2[C@H](c3cc(Br)cs3)c3[nH]c4ccccc4c3C[C@H]2C1=O)NO`, the growth was 50.4% in [1]; 79.9% in [2]; 41.8% in [3]; 35.1% in test [4]; 18.2% in [5]; 20.5% in test [6]. In addition, the growth in [7] was 61.1%; in test [8], 76.9%; in test [9], 42.6%.

As for `CCN(CC)CCOc1ccc(C(=C(C)c2ccc(Cl)cc2)c2ccc(OCCN(CC)CC)cc2)cc1`, the growth in [1] is 3.75% (active); in test [2] it was 103%; in [10] it was -29.9% (active); in test [3] it was -61.5% (active); in test [5] it was 6.28% (active); in test [6], -67.2% (active). In addition, the results for the growth in [7], in [8] and in test [9] were -68.9% (active), -97.6% (active) and -68.7% (active), respectively.

With `CC1=C(CCC(C)N(C)Cc2ccc(OCCCN3CCCC3)cc2)C(C)(C)CCC1` (stereo unspecified), the growth in test [1] is 64%; in test [2], 85.5%; in test [3], 36.6%; in [4], 5.81% (active); in test [5], 27.3%; in test [6], -52.2% (active). The values for the growth in test [7], in [8] and in test [9] were 37.8%, 17.3% and -78.8% (active), respectively.
